Laboratory results: the supplement of paper PMC10849652
Of roughly 8,800 targets only a part is listed; those with a hit were picked by preference. About 0.5% of all pairs of compound and target were hits.

Tests used:
Assay in all cases: log2 fold change, soluble protein after heating vs DMSO (PISA); higher = thermal stabilisation; K562 lysate, 10 uM; active = over 0.2 and 3.5 SD of the protein, either way, in both replicates (recomputed)
erlotinib = compound: C#Cc1cccc(Nc2ncnc3cc(OCCOC)c(OCCOC)cc23)c1 [erlotinib]
Outline: (§1)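 Thermal stability, expressed as log-two fold change relative to solvent controls, is given from duplicates. Crude K562 extract in PBS pH 7.4 with 1 mM MgCl2, at 1 mg/mL protein, was treated with 10 μM compound for 30 min and heated in aliquots for 3 min across 48°C-58°C. After pooling, adjustment to 0.5% NP-40 at 4°C and centrifugation at 21,000xg for 90 min, supernatant protein was measured by TMTpro 16plex LC-MS/MS with channel sums equalised.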

[1] = compound: C/C(=N\NC(=O)C1=CC(=CC=C1)S(=O)(=O)N2CCOCC2)/C3=C(C=CC(=C3)Cl)O
Outline: as §1

[2] = compound: C1=CC(=CC=C1C2=NC3=C(N2)C=C(C=C3)C(=O)N)OC4=CC=C(C=C4)Cl
Outline: as §1

[3] = compound: C1=CC2=C(C=CC(=C2)/C=C\3/C(=O)NC(=NCC4=CC=CS4)S3)N=C1
Outline: as §1

[4] = compound: C1=CC=C(C=C1)C2=NC(=C(N2)C3=CC=NC=C3)C4=CC(=C(C=C4)Cl)O
Outline: as §1

[5] = compound: C1=CC=C2C(=C1)C3=NNC4=CC=CC(=C43)C2=O
Outline: as §1

[6] = compound: C1CCN(C1)C(=O)NC2=CC=CC(=C2)NC3=NC=C(C(=N3)NCCC4=CN=CN4)Br
Outline: as §1

[7] = compound: C1CN(CCC1(CC2=CC=C(C=C2)Cl)N)C3=NC=NC4=C3C=CN4
Outline: as §1

IRAK-1-4 Inhibitor I = compound: C1COCCN1CCN2C3=CC=CC=C3N=C2NC(=O)C4=CC(=CC=C4)[N+](=O)[O-] [IRAK-1-4 Inhibitor I]
Outline: as §1

[8] = compound: CC(=O)c1cnc2ccc(-c3cc(Cl)c(O)c(Cl)c3)nc2c1N[C@H]1CC[C@H](CN(C)C)CC1
Outline: as §1

ralimetinib = compound: CC(C)(C)Cn1c(N)nc2ccc(-c3[nH]c(C(C)(C)C)nc3-c3ccc(F)cc3)nc21 [ralimetinib]
Outline: as §1

[9] = compound: CC(C)(O)CC(=O)NCCn1ccc2ncnc(Nc3ccc(Oc4cccc(C(F)(F)F)c4)c(Cl)c3)c21
Outline: as §1

[10] = compound: CC(C)C1=C2N=C(C=C(N2N=C1)NCC3=CC=CC=C3)NCCCCCCN
Outline: as §1

[11] = compound: CC1=C(C(CC(=O)N1)C2=CC=C(C=C2)C(F)(F)F)C(=O)NC3=C(C=C4C(=C3)C=NN4)F
Outline: as §1

[12] = compound: CC1=C(C=C(C=C1)NC(=O)C2=CC(=CC=C2)C(C)(C)C#N)NC3=CC4=C(C=C3)N=CN(C4=O)C
Outline: as §1

[13] = compound: CC1=C(C=C(C=C1)NC(=O)C2=CC(=CC=C2)N(C)C)NC(=O)C3=CC=C(C=C3)O
Outline: as §1

[14] = compound: CC1=CC=C(C=C1)SC2=C3C=C(SC3=CN=C2)C(=O)N
Outline: as §1

[15] = compound: CC1=C(C2=C(C=C1)C(=O)C3=CC=CC=C3N2CCCN)C
Outline: as §1

[16] = compound: C1=CC2=NC=CN=C2C=C1/C=C/3\C(=O)NC(=O)S3
Outline: as §1

ibrutinib = compound: C=CC(=O)N1CCC[C@@H](n2nc(-c3ccc(Oc4ccccc4)cc3)c3c(N)ncnc32)C1 [ibrutinib]
Outline: as §1

Measured: log2 fold change

TMC1 (UniProt Q8TDI8)
Chain of UniProt Q8TDI8 (Q8TDI8 whole entry, looked up): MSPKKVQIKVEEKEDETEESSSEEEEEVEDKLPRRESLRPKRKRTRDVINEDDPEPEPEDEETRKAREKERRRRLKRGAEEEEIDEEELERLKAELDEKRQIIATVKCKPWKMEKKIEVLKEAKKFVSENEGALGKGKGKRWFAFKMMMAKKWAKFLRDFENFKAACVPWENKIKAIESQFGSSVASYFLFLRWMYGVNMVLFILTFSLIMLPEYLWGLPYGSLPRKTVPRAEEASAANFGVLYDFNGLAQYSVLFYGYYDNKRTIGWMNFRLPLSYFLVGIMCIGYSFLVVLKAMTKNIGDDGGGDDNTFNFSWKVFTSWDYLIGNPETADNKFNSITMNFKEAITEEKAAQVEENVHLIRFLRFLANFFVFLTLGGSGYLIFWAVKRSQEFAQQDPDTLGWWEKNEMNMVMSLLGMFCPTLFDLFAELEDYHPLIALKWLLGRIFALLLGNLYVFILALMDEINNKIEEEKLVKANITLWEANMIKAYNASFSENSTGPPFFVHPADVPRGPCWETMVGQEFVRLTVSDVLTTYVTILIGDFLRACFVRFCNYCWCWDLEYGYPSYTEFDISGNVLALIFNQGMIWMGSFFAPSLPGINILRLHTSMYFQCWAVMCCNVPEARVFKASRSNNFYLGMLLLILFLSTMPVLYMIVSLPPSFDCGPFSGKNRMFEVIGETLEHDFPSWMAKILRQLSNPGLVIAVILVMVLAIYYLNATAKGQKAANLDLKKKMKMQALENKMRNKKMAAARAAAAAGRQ
inactive: erlotinib -0.028 | [1] -0.001 | [2] -0.007 | [3] 0.013 | [4] -0.072 | [5] -0.071 | [6] -0.148 | [7] -0.081 | IRAK-1-4 Inhibitor I 0.099 | [8] -0.016 | ralimetinib 0.156 | [9] -0.185 | [10] 0.204 | [11] -0.034 | [12] -0.104 | [13] 0.017 | [14] -0.045

TGFBR1 isoform 2 (UniProt P36897)
inactive: erlotinib 0.042 | [2] -0.069 | [6] 0.14 | [7] -0.102 | [10] -0.032 | [15] -0.043

TUBGCP5 (UniProt Q96RT8)
Chain of UniProt Q96RT8 (Q96RT8 whole entry, looked up): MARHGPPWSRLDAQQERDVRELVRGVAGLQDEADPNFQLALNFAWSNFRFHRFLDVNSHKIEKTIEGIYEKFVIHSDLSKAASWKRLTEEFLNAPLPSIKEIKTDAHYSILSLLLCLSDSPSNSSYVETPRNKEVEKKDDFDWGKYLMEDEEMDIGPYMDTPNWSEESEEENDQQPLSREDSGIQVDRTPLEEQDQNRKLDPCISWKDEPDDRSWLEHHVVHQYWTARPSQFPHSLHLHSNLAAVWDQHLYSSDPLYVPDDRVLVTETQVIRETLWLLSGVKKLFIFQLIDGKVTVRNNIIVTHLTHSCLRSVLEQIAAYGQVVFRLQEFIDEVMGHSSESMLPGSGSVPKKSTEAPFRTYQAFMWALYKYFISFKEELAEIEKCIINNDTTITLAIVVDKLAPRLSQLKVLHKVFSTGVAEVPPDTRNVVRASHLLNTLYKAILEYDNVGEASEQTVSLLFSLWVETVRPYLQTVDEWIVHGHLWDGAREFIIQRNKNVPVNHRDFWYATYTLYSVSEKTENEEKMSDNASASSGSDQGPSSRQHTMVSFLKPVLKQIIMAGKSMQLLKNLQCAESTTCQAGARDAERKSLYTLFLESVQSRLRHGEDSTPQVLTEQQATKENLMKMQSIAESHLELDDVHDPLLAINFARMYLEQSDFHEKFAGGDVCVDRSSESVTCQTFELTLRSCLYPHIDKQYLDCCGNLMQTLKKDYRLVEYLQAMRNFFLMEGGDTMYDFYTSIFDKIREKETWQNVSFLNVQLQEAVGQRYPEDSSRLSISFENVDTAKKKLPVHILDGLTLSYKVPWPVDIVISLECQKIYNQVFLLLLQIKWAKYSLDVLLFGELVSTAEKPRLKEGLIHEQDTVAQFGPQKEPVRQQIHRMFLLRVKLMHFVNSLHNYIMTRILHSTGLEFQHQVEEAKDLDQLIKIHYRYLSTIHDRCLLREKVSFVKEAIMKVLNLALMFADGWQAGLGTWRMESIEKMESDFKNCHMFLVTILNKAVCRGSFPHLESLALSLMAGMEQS
inactive: [1] 0.001 | [3] -0.026 | [16] 0.024 | [4] 0.013 | [5] 0.01 | [6] -0.003 | [7] -0.043 | IRAK-1-4 Inhibitor I -0.034 | ibrutinib 0.036 | [8] 0.363 | ralimetinib 0.038 | [9] 0.026 | [11] 0.009 | [15] 0.001 | [12] -0.007 | [13] -0.049 | [14] -0.118

TFPT (UniProt P0C1Z6)
Chain of UniProt P0C1Z6 (P0C1Z6 whole entry, looked up): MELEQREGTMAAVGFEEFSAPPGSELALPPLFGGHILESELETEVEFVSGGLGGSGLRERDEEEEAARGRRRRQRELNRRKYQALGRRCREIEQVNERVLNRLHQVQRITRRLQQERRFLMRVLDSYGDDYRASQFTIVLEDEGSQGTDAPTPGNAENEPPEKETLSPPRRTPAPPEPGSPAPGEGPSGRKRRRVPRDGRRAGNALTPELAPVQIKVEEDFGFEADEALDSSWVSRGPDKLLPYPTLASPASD
inactive: erlotinib -0.078 | [2] 0.037 | [16] -0.186 | ibrutinib 0.046 | [8] 0.1 | [10] -0.053 | [15] -0.145 | [14] -0.06

TUBA4A (UniProt C9JQ00)
inactive: [16] -0.18 | ibrutinib 0.125

TXNRD2 isoform 3 (UniProt Q9NNW7)
Chain of UniProt Q9NNW7 (Q9NNW7 whole entry, looked up): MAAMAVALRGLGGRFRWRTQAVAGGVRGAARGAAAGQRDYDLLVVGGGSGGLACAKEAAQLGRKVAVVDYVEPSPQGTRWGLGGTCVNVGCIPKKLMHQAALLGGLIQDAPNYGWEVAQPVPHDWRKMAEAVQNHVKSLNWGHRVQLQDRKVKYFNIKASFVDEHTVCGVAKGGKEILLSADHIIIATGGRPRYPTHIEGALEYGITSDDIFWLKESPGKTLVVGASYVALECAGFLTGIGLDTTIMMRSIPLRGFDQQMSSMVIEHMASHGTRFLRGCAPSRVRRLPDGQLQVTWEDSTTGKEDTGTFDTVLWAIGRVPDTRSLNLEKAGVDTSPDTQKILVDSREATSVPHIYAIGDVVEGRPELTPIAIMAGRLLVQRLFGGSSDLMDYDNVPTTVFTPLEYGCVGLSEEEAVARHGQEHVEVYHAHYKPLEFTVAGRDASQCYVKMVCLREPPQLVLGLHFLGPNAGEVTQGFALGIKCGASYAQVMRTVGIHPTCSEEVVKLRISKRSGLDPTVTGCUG
inactive: erlotinib 0.024 | [2] 0.035 | [4] 0.14 | IRAK-1-4 Inhibitor I -0.006 | ralimetinib -0.018 | [9] -0.323 | [10] -0.303 | [13] 0.079

TMEM154 (UniProt Q6P9G4)
inactive: [4] 0.01 | [6] -0.096 | [7] 0.108 | IRAK-1-4 Inhibitor I 0.019 | ralimetinib -0.079 | [9] 0.164 | [15] 0.048 | [12] -0.052 | [13] 0.172

TLE3 (UniProt H0YL70)
inactive: [15] 0.004

TCF4 (UniProt P15884)
Chain of UniProt P15884 (P15884 whole entry, looked up): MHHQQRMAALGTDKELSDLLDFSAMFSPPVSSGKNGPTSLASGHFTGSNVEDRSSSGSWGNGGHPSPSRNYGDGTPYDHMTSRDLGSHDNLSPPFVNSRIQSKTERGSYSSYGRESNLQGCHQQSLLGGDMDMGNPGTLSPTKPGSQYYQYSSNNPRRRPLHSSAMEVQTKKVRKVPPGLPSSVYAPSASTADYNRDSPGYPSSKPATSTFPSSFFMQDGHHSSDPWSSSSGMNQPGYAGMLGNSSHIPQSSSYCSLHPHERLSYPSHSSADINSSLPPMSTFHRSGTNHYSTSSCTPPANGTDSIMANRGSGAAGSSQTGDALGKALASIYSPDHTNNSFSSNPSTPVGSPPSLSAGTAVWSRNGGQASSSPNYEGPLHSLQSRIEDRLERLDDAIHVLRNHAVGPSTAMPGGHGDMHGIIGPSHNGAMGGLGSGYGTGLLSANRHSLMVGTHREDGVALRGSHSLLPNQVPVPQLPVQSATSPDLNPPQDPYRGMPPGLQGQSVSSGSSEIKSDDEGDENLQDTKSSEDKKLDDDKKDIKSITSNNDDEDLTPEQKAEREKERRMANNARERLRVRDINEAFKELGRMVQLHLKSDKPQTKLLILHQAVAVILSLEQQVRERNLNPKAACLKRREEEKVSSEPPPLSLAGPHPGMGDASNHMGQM
inactive: [4] 0.005 | [6] 0.234 | [7] -0.165 | IRAK-1-4 Inhibitor I -0.152 | [8] -0.285 | ralimetinib -0.069 | [9] 0.005 | [11] 0.007 | [15] -0.019 | [12] -0.056 | [13] 0.003 | [14] -0.035

TMPO isoform 2 (UniProt P42167)
inactive: [1] -0.053 | [3] 0.044 | [16] 0.143 | [5] -0.121 | [6] 0.163 | [7] 0.038 | ibrutinib -0.108 | [15] -0.006

UBAP2, A0A0D9SFI5
inactive: [12] 0.035

TSPAN3 (UniProt O60637)
Chain of UniProt O60637 (O60637 whole entry, looked up): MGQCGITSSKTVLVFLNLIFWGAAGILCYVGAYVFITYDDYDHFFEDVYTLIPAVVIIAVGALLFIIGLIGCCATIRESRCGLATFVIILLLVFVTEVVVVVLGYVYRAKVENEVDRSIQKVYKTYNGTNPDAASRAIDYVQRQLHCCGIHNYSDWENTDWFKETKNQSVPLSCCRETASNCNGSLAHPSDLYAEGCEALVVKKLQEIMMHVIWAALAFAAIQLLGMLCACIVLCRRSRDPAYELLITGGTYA
inactive: erlotinib 0.002 | [1] 0.012 | [2] 0.058 | [3] -0.073 | [4] 0 | [5] -0.135 | [6] 0.006 | [7] 0.032 | IRAK-1-4 Inhibitor I 0.091 | [8] 0.008 | ralimetinib -0.069 | [9] -0.025 | [10] 0.05 | [11] -0.173 | [15] -0.099 | [13] 0.135 | [14] -0.04

TCF3 (UniProt X6REB3)
inactive: [1] -0.006 | [3] -0.208 | [5] -0.192

TCF20 (UniProt Q9UGU0)
inactive: erlotinib -0.04 | [2] -0.001 | [16] 0.039 | ibrutinib -0.025 | [8] 0.128 | [10] -0.317 | [15] -0.212 | [12] -0.004 | [14] -0.166

TRPM4 (UniProt Q8TD43)
Chain of UniProt Q8TD43 (Q8TD43 whole entry, looked up): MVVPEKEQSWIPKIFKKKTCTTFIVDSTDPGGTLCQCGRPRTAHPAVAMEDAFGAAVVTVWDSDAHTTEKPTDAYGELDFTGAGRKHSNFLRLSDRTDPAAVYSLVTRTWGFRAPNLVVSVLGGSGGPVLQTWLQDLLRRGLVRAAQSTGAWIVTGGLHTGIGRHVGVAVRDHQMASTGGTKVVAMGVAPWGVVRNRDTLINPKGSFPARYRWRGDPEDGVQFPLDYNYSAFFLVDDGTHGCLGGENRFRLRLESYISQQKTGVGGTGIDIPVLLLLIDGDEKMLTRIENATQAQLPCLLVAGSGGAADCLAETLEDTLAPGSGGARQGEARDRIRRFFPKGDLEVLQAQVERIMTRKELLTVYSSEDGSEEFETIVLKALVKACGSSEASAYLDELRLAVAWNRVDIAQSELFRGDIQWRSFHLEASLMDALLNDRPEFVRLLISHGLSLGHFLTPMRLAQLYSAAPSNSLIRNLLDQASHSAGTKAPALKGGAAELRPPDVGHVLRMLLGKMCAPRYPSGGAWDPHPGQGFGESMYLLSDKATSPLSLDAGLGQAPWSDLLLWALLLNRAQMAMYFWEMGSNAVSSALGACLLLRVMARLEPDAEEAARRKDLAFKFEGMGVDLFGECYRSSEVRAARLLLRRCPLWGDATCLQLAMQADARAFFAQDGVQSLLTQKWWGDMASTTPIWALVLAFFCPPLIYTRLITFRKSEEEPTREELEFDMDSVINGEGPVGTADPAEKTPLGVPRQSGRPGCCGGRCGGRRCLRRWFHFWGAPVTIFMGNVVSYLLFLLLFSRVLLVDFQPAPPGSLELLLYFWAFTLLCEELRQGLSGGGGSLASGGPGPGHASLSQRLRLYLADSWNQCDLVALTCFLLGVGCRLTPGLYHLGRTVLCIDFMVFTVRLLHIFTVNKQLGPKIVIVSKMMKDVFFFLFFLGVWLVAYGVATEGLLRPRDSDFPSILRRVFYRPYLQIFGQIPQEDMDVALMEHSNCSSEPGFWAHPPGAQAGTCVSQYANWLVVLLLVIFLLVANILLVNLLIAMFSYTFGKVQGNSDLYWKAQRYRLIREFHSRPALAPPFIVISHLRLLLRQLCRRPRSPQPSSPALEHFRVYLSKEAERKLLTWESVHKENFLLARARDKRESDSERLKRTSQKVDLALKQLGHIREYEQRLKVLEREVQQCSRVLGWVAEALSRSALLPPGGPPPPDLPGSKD
inactive: erlotinib 0.018 | [2] 0.164 | [16] -0.094 | [4] 0.004 | IRAK-1-4 Inhibitor I -0.152 | ibrutinib 0.099 | ralimetinib -0.021 | [9] -0.063 | [10] -0.325 | [15] -0.055 | [12] 0.116 | [13] 0.05

TFPI isoform 2 (UniProt P10646)
Chain of UniProt P10646 (P10646 whole entry, looked up): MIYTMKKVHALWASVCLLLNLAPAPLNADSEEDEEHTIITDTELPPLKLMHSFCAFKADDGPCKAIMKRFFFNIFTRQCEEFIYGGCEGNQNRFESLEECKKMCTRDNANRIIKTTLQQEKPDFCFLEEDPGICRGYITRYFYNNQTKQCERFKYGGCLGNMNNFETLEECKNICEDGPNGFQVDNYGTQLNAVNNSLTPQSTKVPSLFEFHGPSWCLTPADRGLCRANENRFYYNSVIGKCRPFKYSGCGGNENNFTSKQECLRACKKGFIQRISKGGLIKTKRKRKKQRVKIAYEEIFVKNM
inactive: [1] 0.01 | [3] 0.113 | [5] -0.171 | [12] -0.034
